Test results taken from PubChem BioAssay (EPA / NIEHS).
Several values for one entry are separate records, joined by “and”; a condition that tells them apart may be missing. Equal entries are not always repeated. The source holds several records for some structures; these can differ, active in one and inactive in another. Activity calls are given as the source filed them. The calls were made as follows: active = hit-call score of the fitted dose curve at least 0.9, where 1 is the maximum; inactive = score below 0.9.

Assays:
[1] = read-out: Vascular endothelial growth factor receptor 2 (Homo sapiens) (UniProt P35968); experiment: BSK_4H_VEGFRII: BioMAP Diversity Plus: 4H Assay for Vascular endothelial growth factor receptor 2 (VEGFR2) Biomarker Activity (AID 2283031); settings: primary human endothelial cells (HUVEC); actives raise or lower the signal;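 as to AC50: cell-surface VEGFR2 protein level quantified by ELISA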
In short: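 Primary human umbilical vein endothelial cells in the BioMAP 4H system were dosed with test chemical, and 24 h later VEGFRII was measured by ELISA. Activity was fitted bidirectionally against DMSO as negative control and baseline.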

[2] = read-out: Human Leukocyte Antigen - DR isotype (HLADR), HLA-DRA (gene 3122); experiment: BSK_BE3C_HLADR: BioMAP Diversity Plus: BE3C Assay for Human Leukocyte Antigen - DR isotype (HLADR) Biomarker Activity (AID 2283032); settings: primary human bronchial epithelial cells; actives raise or lower the signal
In short: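 BioMAP BE3C format: human bronchial epithelium, 24 h compound treatment, ELISA detection of HLA-DR, with bidirectional analysis relative to DMSO.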

[3] = read-out: Vascular cell adhesion molecule 1 (VCAM1), VCAM1 (gene 7412); experiment: BSK_4H_VCAM1: BioMAP Diversity Plus: 4H Assay for Vascular cell adhesion molecule 1 (VCAM1) Biomarker Activity (AID 2283033); settings: primary human endothelial cells (HUVEC); actives raise or lower the signal
In short: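 In this human endothelial (HUVEC) system, biomarker ELISA was run 24 h after compound addition, and total protein in parallel wells was assessed by SRB at 560 nm; DMSO served as negative control.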

[4] = read-out: Monokine induced gamma interferon (MIG), CXCL9 (gene 4283); experiment: BSK_BE3C_MIG: BioMAP Diversity Plus: BE3C Assay for Monokine induced gamma interferon (MIG) Biomarker Activity (AID 2283035); settings: primary human bronchial epithelial cells; actives raise or lower the signal
In short: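 Dose cells (human primary bronchial epithelial), incubate 24 h, quantify MIG by ELISA, then fit concentration–response in both directions relative to DMSO control.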

[5] = read-out: Transforming growth factor beta 1 (TGFb1), TGFB1 (gene 7040); experiment: BSK_BE3C_TGFb1: BioMAP Diversity Plus: BE3C Assay for Transforming growth factor beta 1 (TGFb1) Biomarker Activity (AID 2283036); settings: primary human bronchial epithelial cells; actives raise or lower the signal
In short: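 TGF-b1 measured via ELISA, 24 h after chemical dosing of human bronchial epithelial cells (BE3C). Overt cytotoxicity assessed in parallel by SRB (0.1%, TCA-fixed, 560 nm); analysis bidirectional relative to DMSO.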

[6] = read-out: Plasminogen activator inhibitor-1 (PAI1), SERPINE1 (gene 5054); experiment: BSK_BE3C_PAI1: BioMAP Diversity Plus: BE3C Assay for Plasminogen activator inhibitor-1 (PAI1) Biomarker Activity (AID 2283037); settings: primary human bronchial epithelial cells; actives raise or lower the signal
In short: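 In this multiplexed primary-cell system, bronchial epithelial cells receive test chemical and are sampled at 24 h. PAI-1 is read by ELISA, with DMSO serving as negative control for bidirectional fitting.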

[7] = read-out: urokinase plasminogen activator (uPA), PLAU (gene 5328); experiment: BSK_BE3C_uPA: BioMAP Diversity Plus: BE3C Assay for urokinase plasminogen activator (uPA) Biomarker Activity (AID 2283038); settings: primary human bronchial epithelial cells; actives raise or lower the signal
In short: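 Human primary bronchial epithelial cells were exposed to chemical for 24 h, then uPA levels were measured by ELISA. Responses were fitted bidirectionally against DMSO as negative control and baseline. Parallel SRB staining of total protein gauged overt cytotoxicity.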

[8] = read-out: Urokinase-type plasminogen activator receptor (uPAR), PLAUR (gene 5329); experiment: BSK_BE3C_uPAR: BioMAP Diversity Plus: BE3C Assay for Urokinase-type plasminogen activator receptor (uPAR) Biomarker Activity (AID 2283039); settings: primary human bronchial epithelial cells; actives raise or lower the signal
In short: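 Chemically treated human bronchial epithelial cells (lung primary) are assayed for uPAR by ELISA after 24 h, with data fitted in both directions using DMSO as negative control.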

[9] = read-out: Tissue plasminogen activator (tPA), PLAT (gene 5327); experiment: BSK_BE3C_tPA: BioMAP Diversity Plus: BE3C Assay for Tissue plasminogen activator (tPA) Biomarker Activity (AID 2283041); settings: primary human bronchial epithelial cells; actives raise or lower the signal
In short: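 Using human lung primary bronchial epithelial cells, tPA was measured by ELISA 24 h after dosing; data fitted relative to DMSO.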

[10] = read-out: Interleukin-8 (IL8), CXCL8 (gene 3576); experiment: BSK_CASM3C_IL8: BioMAP Diversity Plus: CASM3C Assay for Interleukin-8 (IL8) Biomarker Activity (AID 2283042); settings: primary human coronary artery smooth muscle cells; actives raise or lower the signal;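 also: IL-8 protein level quantified by ELISA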
[11] = read-out: Human Leukocyte Antigen - DR isotype (HLADR), HLA-DRA (gene 3122); experiment: BSK_CASM3C_HLADR: BioMAP Diversity Plus: CASM3C Assay for Human Leukocyte Antigen - DR isotype (HLADR) Biomarker Activity (AID 2283043); settings: primary human coronary artery smooth muscle cells; actives raise or lower the signal;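 also: cell-surface HLA-DR protein level quantified by ELISA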
[12] = read-out: Macrophage colony-stimulating factor (MCSF), CSF1 (gene 1435); experiment: BSK_CASM3C_MCSF: BioMAP Diversity Plus: CASM3C Assay for Macrophage colony-stimulating factor (MCSF) Biomarker Activity (AID 2283044); settings: primary human coronary artery smooth muscle cells; actives raise or lower the signal;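 also: M-CSF protein amount quantified by ELISA after 24 h exposure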
[13] = read-out: Low-density lipoprotein receptor (LDLR), LDLR (gene 3949); experiment: BSK_CASM3C_LDLR: BioMAP Diversity Plus: CASM3C Assay for Low-density lipoprotein receptor (LDLR) Biomarker Activity (AID 2283045); settings: primary human coronary artery smooth muscle cells; actives raise or lower the signal;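 also: LDLR protein level on the cell surface quantified by ELISA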
[14] = read-out: Monocyte Chemoattractant Protein-1 (MCP1), CCL2 (gene 6347); experiment: BSK_CASM3C_MCP1: BioMAP Diversity Plus: CASM3C Assay for Monocyte Chemoattractant Protein-1 (MCP1) Biomarker Activity (AID 2283046); settings: primary human coronary artery smooth muscle cells; actives raise or lower the signal;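 also: MCP-1 level quantified by ELISA 24 h after dosing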
[15] = BSK_CASM3C_Proliferation: Cell Proliferation Assessment in the BioMAP Diversity Plus: CASM3C Assay (AID 2283047); settings: primary human coronary artery smooth muscle cells;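 also: sulforhodamine B total protein stain as relative cell number at 560 nm; sub-confluent cells exposed 48 h before staining; fitted both ways against DMSO so gain or loss of cell number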
[16] = read-out: Monokine induced gamma interferon (MIG), CXCL9 (gene 4283); experiment: BSK_CASM3C_MIG: BioMAP Diversity Plus: CASM3C Assay for Monokine induced gamma interferon (MIG) Biomarker Activity (AID 2283048); settings: primary human coronary artery smooth muscle cells; actives raise or lower the signal
[17] = read-out: serum amyloid A (SAA), SAA1 (gene 6288); experiment: BSK_CASM3C_SAA: BioMAP Diversity Plus: CASM3C Assay for serum amyloid A (SAA) Biomarker Activity (AID 2283049); settings: primary human coronary artery smooth muscle cells; actives raise or lower the signal;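 also: SAA protein level quantified by ELISA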
[18] = BSK_CASM3C_SRB: Viability Assessment in the BioMAP Diversity Plus: CASM3C Assay (AID 2283050); settings: primary human coronary artery smooth muscle cells;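 also: total protein by SRB staining as cytotoxicity measure in parallel cultures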
[19] = read-out: Interleukin-6 (IL6), IL6 (gene 3569); experiment: BSK_CASM3C_IL6: BioMAP Diversity Plus: CASM3C Assay for Interleukin-6 (IL6) Biomarker Activity for (AID 2283040); settings: primary human coronary artery smooth muscle cells; actives raise or lower the signal
[20] = read-out: Interferon-gamma inducible Protein 10 (IP10), CXCL10 (gene 3627); experiment: BSK_BE3C_IP10: BioMAP Diversity Plus: BE3C Assay for Interferon-gamma inducible Protein 10 (IP10) Biomarker Activity (AID 2283034); settings: primary human bronchial epithelial cells; actives raise or lower the signal
In short: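 BE3C cells (human bronchial epithelial, primary); 24 h exposure; ELISA for IP-10; DMSO-referenced bidirectional fit.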

Measured: AC50

Oc1cc(Cl)ccc1Oc1ccc(Cl)cc1Cl
active: [1] 6.66 µM and 9.59 µM | [2] 30.3 µM [middle of 4 runs] | [3] 23.8 µM [middle of 4 runs] | [4] 36 µM [middle of 4 runs] | [5] 27.5 µM [middle of 4 runs] | [6] 30.1 µM [middle of 4 runs] | [7] 31.2 µM [middle of 4 runs] | [8] 30.5 µM [middle of 4 runs] | [9] 20.4 µM [middle of 4 runs] | [10] 37.7 µM [middle of 4 runs] | [11] 29.4 µM [middle of 4 runs] | [12] 34 µM [middle of 4 runs] | [13] 30 µM [middle of 4 runs] | [14] 33.6 µM and 37.7 µM and 31.4 µM | [15] 17.6 µM [middle of 4 runs] | [16] 37.8 µM [middle of 4 runs] | [17] 32 µM [middle of 4 runs] | [18] 33.1 µM [middle of 4 runs]
inactive: [1]

O=S(=O)(O)C(F)(F)C(F)(F)C(F)(F)C(F)(F)C(F)(F)C(F)(F)C(F)(F)C(F)(F)F
active: [2] 23.1 µM [middle of 8 runs] | [4] 43.3 µM [middle of 4 runs] | [5] 28.6 µM and 12.1 µM and 19.2 µM | [7] 32 µM [middle of 4 runs] | [9] 15.3 µM and 16 µM and 25.9 µM | [16] 47.3 µM and 52.5 µM
inactive: [1] | [3] | [4] | [5] | [6] | [7] | [19] | [9] | [10] | [11] | [12] | [13] | [14] | [15] | [16] | [17] | [18]

O=C(O)C(F)(F)C(F)(F)C(F)(F)C(F)(F)C(F)(F)C(F)(F)C(F)(F)F
inactive: [1] | [2] | [3] | [4] | [5] | [6] | [7] | [19] | [9] | [10] | [11] | [12] | [13] | [14] | [15] | [16] | [17] | [18]
active: [15] 16.6 µM | [16] 36.6 µM

CNC(=O)Oc1cccc(N=CN(C)C)c1
inactive: [1] | [3] | [20] | [4] | [5] | [6] | [7] | [19] | [9] | [10] | [11] | [12] | [13] | [14] | [15] | [16] | [17] | [18]
active: [2] 26.6 µM

CC1(C)C(C=C(Cl)Cl)C1C(=O)OC(C#N)c1ccc(F)c(Oc2ccccc2)c1 (centres undefined)
inactive: [1] | [2] | [3] | [4] | [5] | [6] | [7] | [19] | [9] | [10] | [11] | [12] | [13] | [14] | [15] | [16] | [17] | [18]

O=C(O)CCCOc1ccc(Cl)cc1Cl
inactive: [1] | [2] | [3] | [4] | [5] | [6] | [7] | [19] | [9] | [10] | [11] | [12] | [13] | [14] | [15] | [16] | [17] | [18]

CCC(C)(NC(=O)c1cc(Cl)c(C)c(Cl)c1)C(=O)CCl (centres undefined)
inactive: [5] | [19] | [10] | [13]
active: [1] 20 µM | [2] 13.6 µM | [3] 10.5 µM | [4] 32.8 µM | [7] 29.7 µM | [9] 11 µM | [11] 17.7 µM | [12] 25.2 µM | [14] 22.9 µM | [15] 18.5 µM | [16] 17.5 µM | [17] 14.4 µM | [18] 23.4 µM

CCOc1nc(NC)nc(NC(=O)NS(=O)(=O)c2ccccc2C(=O)OC)n1
inactive: [1] | [2] | [3] | [4] | [5] | [6] | [7] | [19] | [9] | [10] | [11] | [12] | [13] | [14] | [15] | [16] | [17] | [18]

CCS(=O)(=O)c1cccnc1S(=O)(=O)NC(=O)Nc1nc(OC)cc(OC)n1
inactive: [1] | [2] | [3] | [4] | [5] | [6] | [7] | [19] | [9] | [10] | [11] | [12] | [13] | [14] | [15] | [16] | [18]
active: [17] 16.4 µM

COC(=O)c1ccccc1S(=O)(=O)NC(=O)N(C)c1nc(C)nc(OC)n1
active: [5] 148 nM
inactive: [1] | [2] | [3] | [4] | [6] | [7] | [19] | [9] | [10] | [11] | [12] | [13] | [14] | [15] | [16] | [17] | [18]

CC(C)N(C(=O)COc1nnc(C(F)(F)F)s1)c1ccc(F)cc1
inactive: [1] | [2] | [3] | [4] | [5] | [6] | [7] | [19] | [9] | [10] | [11] | [12] | [13] | [14] | [15] | [16] | [17] | [18]

CC1(c2ccc(Oc3ccccc3)cc2)OC(=O)N(Nc2ccccc2)C1=O (centres undefined)
active: [1] 20 µM | [3] 15.3 µM | [15] 13.7 µM
inactive: [2] | [4] | [5] | [6] | [7] | [19] | [9] | [10] | [11] | [12] | [13] | [14] | [16] | [17] | [18]
